Holding throughout (assay): DAPPL (digital affinity profiling via proximity ligation, sequencing); 10 mM Tris-HCl pH 7.5, 50 mM NaCl, 1 mM DTT, 4% glycerol, room temperature, 30 min; GST-TFs on glutathione beads, 16-mer random dsDNA library, 0.1% formaldehyde crosslink after washing; high values mean tight binding
In one assay the target is T1, FLI1 (Homo sapiens, UniProt Q01543 1-452).
T1 sequence: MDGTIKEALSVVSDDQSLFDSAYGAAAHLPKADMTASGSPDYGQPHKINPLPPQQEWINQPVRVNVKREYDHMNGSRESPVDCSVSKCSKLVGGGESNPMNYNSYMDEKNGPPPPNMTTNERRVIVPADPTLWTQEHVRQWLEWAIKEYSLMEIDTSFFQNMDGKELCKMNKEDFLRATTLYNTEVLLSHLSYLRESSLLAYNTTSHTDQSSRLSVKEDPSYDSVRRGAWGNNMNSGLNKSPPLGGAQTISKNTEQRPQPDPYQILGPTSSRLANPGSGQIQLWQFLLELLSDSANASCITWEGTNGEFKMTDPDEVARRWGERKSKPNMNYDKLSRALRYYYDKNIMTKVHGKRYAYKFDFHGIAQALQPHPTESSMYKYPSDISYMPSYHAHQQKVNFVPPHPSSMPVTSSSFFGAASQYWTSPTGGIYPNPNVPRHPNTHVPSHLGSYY
To be noted: protein: recombinant; tags: N-terminal GST; dsDNA, one strand shown. The procedure, abridged: (§1)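 Pools of DNA-barcoded human transcription factors, expressed in yeast as GST fusions on glutathione beads and combined with a tag-only sample, were incubated with 200 nmole of a 16-mer random double-stranded DNA library. Incubation took 30 min at room temperature in Tris/NaCl/DTT/glycerol buffer and was followed by washing, 0.1% formaldehyde crosslinking, proximity ligation (BsaI/T4 ligase, 1 h, 37 °C), PCR amplification and sequencing on an Illumina NextSeq500. Binding signal is the ratio of a hexamer's read frequency for a factor to its frequency for the tag-only sample.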

The next assay has as its target T2, ELK1 (Homo sapiens, UniProt P19419 1-428).
T2 sequence: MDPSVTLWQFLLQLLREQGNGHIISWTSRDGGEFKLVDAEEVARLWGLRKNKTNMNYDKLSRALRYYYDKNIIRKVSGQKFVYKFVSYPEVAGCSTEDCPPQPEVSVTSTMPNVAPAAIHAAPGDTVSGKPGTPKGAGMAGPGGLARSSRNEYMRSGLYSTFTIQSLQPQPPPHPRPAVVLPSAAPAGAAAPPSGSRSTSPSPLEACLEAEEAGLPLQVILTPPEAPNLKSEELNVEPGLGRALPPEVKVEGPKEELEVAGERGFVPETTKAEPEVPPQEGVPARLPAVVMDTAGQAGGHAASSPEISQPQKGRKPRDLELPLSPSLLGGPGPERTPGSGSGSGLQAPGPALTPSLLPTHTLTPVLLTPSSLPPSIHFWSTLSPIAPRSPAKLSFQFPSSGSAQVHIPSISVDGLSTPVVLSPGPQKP
The following applies: protein: recombinant; tags: N-terminal GST; dsDNA, one strand shown. The procedure, abridged:
as §1

Another assay concerns the target T3, GABPA (Homo sapiens, UniProt Q06546 1-454).
T3 sequence: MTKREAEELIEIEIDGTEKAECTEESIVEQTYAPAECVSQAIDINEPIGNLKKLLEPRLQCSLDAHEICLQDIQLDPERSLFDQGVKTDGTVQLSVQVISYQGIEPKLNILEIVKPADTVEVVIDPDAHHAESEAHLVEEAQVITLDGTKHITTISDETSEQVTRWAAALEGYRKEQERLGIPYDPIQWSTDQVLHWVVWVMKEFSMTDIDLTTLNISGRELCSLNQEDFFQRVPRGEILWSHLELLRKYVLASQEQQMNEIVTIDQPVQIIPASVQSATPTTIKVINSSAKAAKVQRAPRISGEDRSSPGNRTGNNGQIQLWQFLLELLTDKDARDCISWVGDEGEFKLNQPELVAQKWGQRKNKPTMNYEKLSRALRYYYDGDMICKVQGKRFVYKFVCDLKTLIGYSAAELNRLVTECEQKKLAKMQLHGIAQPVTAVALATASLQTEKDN
The following applies: protein: recombinant; tags: N-terminal GST; dsDNA, one strand shown. The procedure, abridged:
as §1

The target of another assay is T4, ERG (Homo sapiens, UniProt P11308 1-479).
T4 sequence: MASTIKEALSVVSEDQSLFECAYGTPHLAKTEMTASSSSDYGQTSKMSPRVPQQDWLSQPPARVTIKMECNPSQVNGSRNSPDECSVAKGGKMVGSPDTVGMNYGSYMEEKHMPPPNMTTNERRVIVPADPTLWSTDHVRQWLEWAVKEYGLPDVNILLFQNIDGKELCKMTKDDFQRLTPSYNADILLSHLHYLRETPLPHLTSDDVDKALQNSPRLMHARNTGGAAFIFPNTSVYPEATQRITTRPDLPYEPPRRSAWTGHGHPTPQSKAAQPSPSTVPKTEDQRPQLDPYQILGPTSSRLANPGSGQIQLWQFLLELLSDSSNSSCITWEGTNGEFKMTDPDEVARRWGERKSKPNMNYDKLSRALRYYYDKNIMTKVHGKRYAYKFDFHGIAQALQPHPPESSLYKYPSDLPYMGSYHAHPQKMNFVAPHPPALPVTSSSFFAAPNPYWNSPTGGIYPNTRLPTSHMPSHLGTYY
To be noted: protein: recombinant; tags: N-terminal GST; dsDNA, one strand shown. The essentials:
as §1

The next assay addresses ELF1 (Homo sapiens, UniProt P32519 1-619). The following applies: protein: recombinant; tags: N-terminal GST; dsDNA, one strand shown. The essentials: as §1
The target in another assay is SPI1 (Homo sapiens, UniProt P17947 1-270). To be noted: protein: recombinant; tags: N-terminal GST; dsDNA, one strand shown. The essentials: as §1
The target in a further assay is SPIB (Homo sapiens, UniProt Q01892 1-262). The following applies: protein: recombinant; tags: N-terminal GST; dsDNA, one strand shown. The procedure, abridged: as §1
The target of another assay is T5, FEV (Homo sapiens, UniProt Q99581 1-238).
T5 sequence: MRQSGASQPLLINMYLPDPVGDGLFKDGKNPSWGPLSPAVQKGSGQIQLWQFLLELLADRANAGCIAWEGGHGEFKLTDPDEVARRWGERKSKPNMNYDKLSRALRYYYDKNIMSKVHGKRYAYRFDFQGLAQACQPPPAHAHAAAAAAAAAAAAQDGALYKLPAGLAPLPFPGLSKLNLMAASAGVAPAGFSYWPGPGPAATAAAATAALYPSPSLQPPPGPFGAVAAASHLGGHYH
The following applies: protein: recombinant; tags: N-terminal GST; dsDNA, one strand shown. The essentials:
as §1

For another assay, the target named is ETV5 (Homo sapiens, UniProt P41161 1-510). To be noted: protein: recombinant; tags: N-terminal GST; dsDNA, one strand shown. The procedure, abridged:
as §1

The next assay addresses HSF1 (Homo sapiens, UniProt Q00613 1-529). The following applies: protein: recombinant; tags: N-terminal GST; chain copies: 3; dsDNA, one strand shown. The essentials:
as §1

The target in a further assay is T6, SPIC (Homo sapiens, UniProt Q8N5J4 1-248).
T6 sequence: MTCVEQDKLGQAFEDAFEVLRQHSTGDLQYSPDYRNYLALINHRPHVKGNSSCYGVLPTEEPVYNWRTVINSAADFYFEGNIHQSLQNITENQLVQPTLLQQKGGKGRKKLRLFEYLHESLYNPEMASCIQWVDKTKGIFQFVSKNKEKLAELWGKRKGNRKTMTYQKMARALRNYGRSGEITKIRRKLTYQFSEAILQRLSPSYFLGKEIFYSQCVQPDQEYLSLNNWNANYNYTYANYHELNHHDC
The following applies: protein: recombinant; tags: N-terminal GST; dsDNA, one strand shown. The essentials:
as §1

In another assay the target is ELF4 (Homo sapiens, UniProt Q99607 1-663). To be noted: protein: recombinant; tags: N-terminal GST; dsDNA, one strand shown. The essentials:
as §1

The target in another assay is T7, ELK4 (Homo sapiens, UniProt P28324-2 1-405).
T7 sequence: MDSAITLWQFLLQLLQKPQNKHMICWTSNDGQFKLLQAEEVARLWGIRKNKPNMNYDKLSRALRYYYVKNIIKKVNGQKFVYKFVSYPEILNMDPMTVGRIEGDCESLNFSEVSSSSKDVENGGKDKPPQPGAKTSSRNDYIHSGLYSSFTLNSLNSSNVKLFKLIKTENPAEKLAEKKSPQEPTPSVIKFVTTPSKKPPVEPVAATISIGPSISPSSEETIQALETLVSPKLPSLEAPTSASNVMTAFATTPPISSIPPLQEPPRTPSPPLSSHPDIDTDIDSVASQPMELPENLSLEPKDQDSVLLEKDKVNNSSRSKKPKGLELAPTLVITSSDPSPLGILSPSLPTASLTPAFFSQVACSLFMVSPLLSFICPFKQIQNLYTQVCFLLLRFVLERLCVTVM
To be noted: protein: recombinant; tags: N-terminal GST; dsDNA, one strand shown. The essentials: as §1

A further assay has as its target T8, ETV2 (Homo sapiens, UniProt O00321 1-342).
T8 sequence: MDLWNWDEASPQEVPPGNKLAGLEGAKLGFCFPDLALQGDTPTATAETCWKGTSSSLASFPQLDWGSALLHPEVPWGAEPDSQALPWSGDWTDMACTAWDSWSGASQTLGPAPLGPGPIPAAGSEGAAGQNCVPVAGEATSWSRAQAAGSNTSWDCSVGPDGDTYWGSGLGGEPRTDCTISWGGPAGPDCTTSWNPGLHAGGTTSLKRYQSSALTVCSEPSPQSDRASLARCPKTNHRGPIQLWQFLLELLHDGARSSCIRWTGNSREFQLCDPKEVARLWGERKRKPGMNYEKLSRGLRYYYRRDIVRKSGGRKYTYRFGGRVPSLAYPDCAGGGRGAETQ
The following applies: protein: recombinant; tags: N-terminal GST; dsDNA, one strand shown. The procedure, abridged:
as §1

The next assay concerns the target T9, ELF3 (Homo sapiens, UniProt P78545 1-371).
T9 sequence: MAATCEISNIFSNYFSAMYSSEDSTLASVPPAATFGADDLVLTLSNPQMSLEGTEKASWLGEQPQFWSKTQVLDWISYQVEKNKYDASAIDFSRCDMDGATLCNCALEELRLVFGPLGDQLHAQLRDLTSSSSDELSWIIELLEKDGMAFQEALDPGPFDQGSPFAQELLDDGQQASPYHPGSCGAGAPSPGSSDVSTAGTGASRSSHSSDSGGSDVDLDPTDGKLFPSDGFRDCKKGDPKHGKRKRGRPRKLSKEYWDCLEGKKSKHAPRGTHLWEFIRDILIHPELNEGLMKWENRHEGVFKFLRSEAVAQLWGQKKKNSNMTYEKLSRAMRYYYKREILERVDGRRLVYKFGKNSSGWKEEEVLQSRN
The following applies: protein: recombinant; tags: N-terminal GST; dsDNA, one strand shown. The procedure, abridged:
as §1

Another assay addresses CRX (Homo sapiens, UniProt O43186 1-299). To be noted: protein: recombinant; tags: N-terminal GST; dsDNA, one strand shown. The procedure, abridged:
as §1

The target of another assay is ETV1 (Homo sapiens, UniProt P50549 1-477). The following applies: protein: recombinant; tags: N-terminal GST; dsDNA, one strand shown. The essentials: as §1
Sequence of ETV1 (P50549 whole entry): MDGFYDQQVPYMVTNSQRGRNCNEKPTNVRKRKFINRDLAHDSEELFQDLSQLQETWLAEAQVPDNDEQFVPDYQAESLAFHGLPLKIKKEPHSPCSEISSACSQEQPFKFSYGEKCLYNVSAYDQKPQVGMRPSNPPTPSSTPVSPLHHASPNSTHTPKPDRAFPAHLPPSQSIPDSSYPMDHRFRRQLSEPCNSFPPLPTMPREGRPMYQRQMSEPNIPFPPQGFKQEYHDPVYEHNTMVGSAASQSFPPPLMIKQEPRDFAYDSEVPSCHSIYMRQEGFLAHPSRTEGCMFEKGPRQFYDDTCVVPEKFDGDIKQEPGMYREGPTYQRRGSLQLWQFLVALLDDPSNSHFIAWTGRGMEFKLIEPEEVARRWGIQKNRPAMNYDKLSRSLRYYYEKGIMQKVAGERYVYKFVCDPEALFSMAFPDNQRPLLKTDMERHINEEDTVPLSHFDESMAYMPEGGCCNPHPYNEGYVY

Sequence of ETV5 (P41161 whole entry): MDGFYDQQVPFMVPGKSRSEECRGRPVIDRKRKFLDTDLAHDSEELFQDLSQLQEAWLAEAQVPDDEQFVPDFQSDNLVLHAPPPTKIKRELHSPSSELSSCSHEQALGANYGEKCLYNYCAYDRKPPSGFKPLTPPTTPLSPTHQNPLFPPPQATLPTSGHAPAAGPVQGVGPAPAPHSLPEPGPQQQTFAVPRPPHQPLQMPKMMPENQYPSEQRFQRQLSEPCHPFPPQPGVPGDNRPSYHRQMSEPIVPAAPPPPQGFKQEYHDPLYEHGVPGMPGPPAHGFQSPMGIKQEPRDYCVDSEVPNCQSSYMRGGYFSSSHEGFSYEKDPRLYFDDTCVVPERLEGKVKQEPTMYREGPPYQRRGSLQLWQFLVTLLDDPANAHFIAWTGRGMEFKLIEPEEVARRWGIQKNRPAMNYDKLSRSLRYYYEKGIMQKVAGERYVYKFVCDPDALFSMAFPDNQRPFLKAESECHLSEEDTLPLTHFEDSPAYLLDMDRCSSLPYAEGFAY
Sequence of CRX (O43186 whole entry): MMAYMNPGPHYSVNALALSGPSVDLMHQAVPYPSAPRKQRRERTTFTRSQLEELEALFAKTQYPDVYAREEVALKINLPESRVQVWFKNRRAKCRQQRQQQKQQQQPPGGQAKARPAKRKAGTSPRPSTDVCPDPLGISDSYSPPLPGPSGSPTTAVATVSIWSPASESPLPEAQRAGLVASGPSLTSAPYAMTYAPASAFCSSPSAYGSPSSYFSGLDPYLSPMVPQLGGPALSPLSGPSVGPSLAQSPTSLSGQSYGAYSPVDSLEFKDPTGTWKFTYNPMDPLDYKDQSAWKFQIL
Sequence of HSF1 (Q00613 whole entry): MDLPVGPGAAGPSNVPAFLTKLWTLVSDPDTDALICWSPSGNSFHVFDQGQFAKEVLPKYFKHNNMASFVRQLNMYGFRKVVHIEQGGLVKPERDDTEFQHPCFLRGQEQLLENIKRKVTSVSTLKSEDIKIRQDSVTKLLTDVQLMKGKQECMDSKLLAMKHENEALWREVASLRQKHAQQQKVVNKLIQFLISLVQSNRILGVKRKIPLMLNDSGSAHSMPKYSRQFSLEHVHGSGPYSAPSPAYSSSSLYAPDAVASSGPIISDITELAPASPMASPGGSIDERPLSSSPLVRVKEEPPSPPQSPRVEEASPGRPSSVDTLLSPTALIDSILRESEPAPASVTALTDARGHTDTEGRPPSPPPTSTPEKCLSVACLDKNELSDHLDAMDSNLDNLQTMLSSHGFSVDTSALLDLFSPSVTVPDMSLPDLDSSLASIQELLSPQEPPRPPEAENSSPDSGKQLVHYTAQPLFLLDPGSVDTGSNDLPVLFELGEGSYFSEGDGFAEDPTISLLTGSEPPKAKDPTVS
Sequence of ELF1 (P32519 whole entry): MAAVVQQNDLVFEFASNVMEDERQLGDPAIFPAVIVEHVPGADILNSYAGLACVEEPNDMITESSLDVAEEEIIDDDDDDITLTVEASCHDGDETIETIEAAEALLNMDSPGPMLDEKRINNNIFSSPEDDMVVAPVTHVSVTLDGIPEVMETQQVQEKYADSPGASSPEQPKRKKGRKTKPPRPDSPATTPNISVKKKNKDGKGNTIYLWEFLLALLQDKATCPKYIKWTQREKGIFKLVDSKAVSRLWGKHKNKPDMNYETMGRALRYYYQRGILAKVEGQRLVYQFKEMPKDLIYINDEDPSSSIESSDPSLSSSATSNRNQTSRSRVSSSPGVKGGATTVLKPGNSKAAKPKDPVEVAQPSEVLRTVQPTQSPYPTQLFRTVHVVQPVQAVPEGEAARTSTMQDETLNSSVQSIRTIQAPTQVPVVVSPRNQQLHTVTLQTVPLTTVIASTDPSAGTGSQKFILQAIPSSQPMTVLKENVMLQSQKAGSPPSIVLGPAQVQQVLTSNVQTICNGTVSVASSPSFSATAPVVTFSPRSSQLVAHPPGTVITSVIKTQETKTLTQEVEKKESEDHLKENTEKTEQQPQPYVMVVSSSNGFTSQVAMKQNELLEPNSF
Sequence of SPIB (Q01892 whole entry): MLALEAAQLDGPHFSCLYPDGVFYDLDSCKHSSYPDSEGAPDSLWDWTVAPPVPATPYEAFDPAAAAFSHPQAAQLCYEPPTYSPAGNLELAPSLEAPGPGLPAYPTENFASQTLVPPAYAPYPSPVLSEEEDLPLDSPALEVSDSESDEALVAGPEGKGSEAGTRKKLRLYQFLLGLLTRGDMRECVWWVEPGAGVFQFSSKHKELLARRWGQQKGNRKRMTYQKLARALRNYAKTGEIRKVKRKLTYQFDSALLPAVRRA
Sequence of ELF4 (Q99607 whole entry): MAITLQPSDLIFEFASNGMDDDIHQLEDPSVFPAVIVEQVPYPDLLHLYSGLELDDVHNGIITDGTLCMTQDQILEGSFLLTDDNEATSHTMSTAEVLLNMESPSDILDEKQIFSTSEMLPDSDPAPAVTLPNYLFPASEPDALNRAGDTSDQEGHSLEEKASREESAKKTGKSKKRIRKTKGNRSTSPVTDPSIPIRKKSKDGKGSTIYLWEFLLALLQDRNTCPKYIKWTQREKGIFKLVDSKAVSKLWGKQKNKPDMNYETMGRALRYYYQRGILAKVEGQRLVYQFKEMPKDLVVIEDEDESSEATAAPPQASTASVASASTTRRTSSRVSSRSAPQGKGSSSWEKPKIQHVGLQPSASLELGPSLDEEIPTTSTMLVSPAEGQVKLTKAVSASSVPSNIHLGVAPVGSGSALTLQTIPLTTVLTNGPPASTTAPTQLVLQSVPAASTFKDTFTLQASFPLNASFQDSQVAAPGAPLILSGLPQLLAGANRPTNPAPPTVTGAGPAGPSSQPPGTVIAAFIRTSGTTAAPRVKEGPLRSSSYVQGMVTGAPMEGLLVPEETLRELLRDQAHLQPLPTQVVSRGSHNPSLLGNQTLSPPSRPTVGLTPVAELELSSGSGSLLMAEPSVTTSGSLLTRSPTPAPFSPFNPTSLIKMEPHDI

Regarding TTCGGC, the binding signal in the assay with FLI1 was 1.03 fold enrichment (6-mer frequency, TF over GST control); with ELK1 it was 1.14 fold enrichment (6-mer frequency, TF over GST control); with GABPA, 1.22 fold enrichment (6-mer frequency, TF over GST control); with ERG, 1.08 fold enrichment (6-mer frequency, TF over GST control); with ELF1, 1 fold enrichment (6-mer frequency, TF over GST control); with SPI1, 1.04 fold enrichment (6-mer frequency, TF over GST control). Moreover, the binding signal with SPIB was 1.02 fold enrichment (6-mer frequency, TF over GST control); with FEV, 1 fold enrichment (6-mer frequency, TF over GST control); with ETV5, 1.02 fold enrichment (6-mer frequency, TF over GST control); in the assay with HSF1 it was 1.05 fold enrichment (6-mer frequency, TF over GST control); with SPIC it was 1.1 fold enrichment (6-mer frequency, TF over GST control); with ELF4 it was 1.19 fold enrichment (6-mer frequency, TF over GST control). The binding signal with ELK4 is 1.07 fold enrichment (6-mer frequency, TF over GST control); with ETV2 it was 1.22 fold enrichment (6-mer frequency, TF over GST control); with ELF3, 1.07 fold enrichment (6-mer frequency, TF over GST control); with CRX, 1.1 fold enrichment (6-mer frequency, TF over GST control); in the assay with ETV1, 1.14 fold enrichment (6-mer frequency, TF over GST control).

The values are drawn from article PMC7862700, “An all-to-all approach to the identification of sequence-specific readers for epigenetic DNA modifications on cytosine”.
